From PubChem
Sampled rows, rich in hits. Any-hit rate of the full collection: about 0.84%.
PPARg SRC2 recr – agonists of PPARg-SRC-2 recruitment, primary screen, biochemical, HTS; PPARgamma LBD-SRC-2 recruitment; activation, % at 8 µM; actives 0.34% (n = 200,000); in the data active means activation above about 22%;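 further: 0% = vehicle and 100% = reference agonist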
TR-FRET SRC-2 ct – TR-FRET signal artefacts, primary screen, artefact control for PPARgamma SRC-2 agonist project, biochemical | TR-FRET artefact counter-screen; stronger effect = higher value | TR-FRET ratio at 8 µM | actives 0.4% (n = 200,000)
SRC1 TRFRET art – TR-FRET detection interference compounds, primary screen, artefact control for PPARgamma SRC-1 recruitment agonists, biochemical, TR-FRET emission ratio; TR-FRET detection artefact counter-screen; stronger effect = higher value; TR-FRET ratio at 8 µM; actives 0.34% (n = 99,000); AID 1051, 2008; in the data active means TR-FRET ratio above about 2300
PPARg SRC3 recr – PPARgamma agonists recruiting SRC-3 coactivator, primary screen, biochemical; biochemical PPARgamma/SRC-3 coactivator recruitment assay; activation, % at 8 µM; actives 0.26% (n = 200,000); AID 731, 2007; in the data active means activation above about 23%;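 further: 0% = DMSO and 100% = reference agonist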
SRC3 TRFRET art – TR-FRET detection interference compounds, artefact control for PPARgamma SRC-3 recruitment agonists, biochemical, TR-FRET ratio. TR-FRET artefact counter-screen, PPARgamma/SRC-3 format; stronger effect = higher value. TR-FRET ratio at 8 µM. actives 0.39% (n = 99,000)
PPARg SRC1 recr – PPARgamma agonists recruiting SRC-1 coactivator, primary screen, biochemical; Peroxisome proliferator-activated receptor gamma (Homo sapiens), P37231; PPARgamma-SRC-1 coactivator recruitment biochemical assay; activation, % at 8 µM; actives 0.41% (n = 200,000); AID 631, 2007; in the data active means activation above about 19%;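 further: 0% = DMSO and 100% = reference agonist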
PPARg SRC2 ag – agonists of PPARgamma SRC-2 coactivator recruitment, confirmation, biochemical, HTS; shares compounds with PPARg SRC3 recr; biochemical SRC-2 recruitment by PPARgamma; activation, % at 8 µM; actives 52% (n = 790); AID 1297, 2008; in the data active means activation above about 22%;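 further: 0% = vehicle alone and 100% = reference agonist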
PPARg SRC1 ag – PPARgamma agonists recruiting SRC-1 coactivator, confirmation, biochemical; activation, % at 8 µM; shares compounds with PPARg SRC3 recr; actives 43% (n = 790); PPARgamma–SRC-1 coactivator recruitment biochemical assay; AID 1300, 2008; in the data active means activation above about 20%;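 further: 0% = vehicle wells and 100% = reference agonist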
PPARg SRC3 ag – PPARgamma-driven SRC-3 coactivator recruitment agonists, confirmation, biochemical; shares compounds with PPARg SRC3 recr; biochemical PPARgamma-SRC-3 coactivator recruitment, agonist mode; activation, % at 8 µM; actives 29% (n = 790); AID 1301, 2008; in the data active means activation above about 24%;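 further: 0% = vehicle wells and 100% = reference agonist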
Target sequence (P37231 whole entry, looked up): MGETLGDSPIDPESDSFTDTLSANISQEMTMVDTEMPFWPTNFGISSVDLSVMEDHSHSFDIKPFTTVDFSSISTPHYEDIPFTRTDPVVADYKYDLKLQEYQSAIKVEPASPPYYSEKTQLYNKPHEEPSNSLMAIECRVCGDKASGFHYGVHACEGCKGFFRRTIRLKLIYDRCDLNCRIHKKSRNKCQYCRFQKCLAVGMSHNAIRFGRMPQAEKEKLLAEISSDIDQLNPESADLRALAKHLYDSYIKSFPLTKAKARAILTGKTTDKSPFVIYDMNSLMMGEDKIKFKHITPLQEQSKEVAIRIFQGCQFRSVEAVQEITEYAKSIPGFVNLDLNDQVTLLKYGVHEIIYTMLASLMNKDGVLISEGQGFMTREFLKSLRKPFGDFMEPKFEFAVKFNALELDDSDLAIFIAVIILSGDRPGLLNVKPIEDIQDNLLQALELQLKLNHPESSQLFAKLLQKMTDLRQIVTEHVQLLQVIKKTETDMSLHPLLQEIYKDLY
Target sequence (Q9Y6Q9 whole entry, looked up): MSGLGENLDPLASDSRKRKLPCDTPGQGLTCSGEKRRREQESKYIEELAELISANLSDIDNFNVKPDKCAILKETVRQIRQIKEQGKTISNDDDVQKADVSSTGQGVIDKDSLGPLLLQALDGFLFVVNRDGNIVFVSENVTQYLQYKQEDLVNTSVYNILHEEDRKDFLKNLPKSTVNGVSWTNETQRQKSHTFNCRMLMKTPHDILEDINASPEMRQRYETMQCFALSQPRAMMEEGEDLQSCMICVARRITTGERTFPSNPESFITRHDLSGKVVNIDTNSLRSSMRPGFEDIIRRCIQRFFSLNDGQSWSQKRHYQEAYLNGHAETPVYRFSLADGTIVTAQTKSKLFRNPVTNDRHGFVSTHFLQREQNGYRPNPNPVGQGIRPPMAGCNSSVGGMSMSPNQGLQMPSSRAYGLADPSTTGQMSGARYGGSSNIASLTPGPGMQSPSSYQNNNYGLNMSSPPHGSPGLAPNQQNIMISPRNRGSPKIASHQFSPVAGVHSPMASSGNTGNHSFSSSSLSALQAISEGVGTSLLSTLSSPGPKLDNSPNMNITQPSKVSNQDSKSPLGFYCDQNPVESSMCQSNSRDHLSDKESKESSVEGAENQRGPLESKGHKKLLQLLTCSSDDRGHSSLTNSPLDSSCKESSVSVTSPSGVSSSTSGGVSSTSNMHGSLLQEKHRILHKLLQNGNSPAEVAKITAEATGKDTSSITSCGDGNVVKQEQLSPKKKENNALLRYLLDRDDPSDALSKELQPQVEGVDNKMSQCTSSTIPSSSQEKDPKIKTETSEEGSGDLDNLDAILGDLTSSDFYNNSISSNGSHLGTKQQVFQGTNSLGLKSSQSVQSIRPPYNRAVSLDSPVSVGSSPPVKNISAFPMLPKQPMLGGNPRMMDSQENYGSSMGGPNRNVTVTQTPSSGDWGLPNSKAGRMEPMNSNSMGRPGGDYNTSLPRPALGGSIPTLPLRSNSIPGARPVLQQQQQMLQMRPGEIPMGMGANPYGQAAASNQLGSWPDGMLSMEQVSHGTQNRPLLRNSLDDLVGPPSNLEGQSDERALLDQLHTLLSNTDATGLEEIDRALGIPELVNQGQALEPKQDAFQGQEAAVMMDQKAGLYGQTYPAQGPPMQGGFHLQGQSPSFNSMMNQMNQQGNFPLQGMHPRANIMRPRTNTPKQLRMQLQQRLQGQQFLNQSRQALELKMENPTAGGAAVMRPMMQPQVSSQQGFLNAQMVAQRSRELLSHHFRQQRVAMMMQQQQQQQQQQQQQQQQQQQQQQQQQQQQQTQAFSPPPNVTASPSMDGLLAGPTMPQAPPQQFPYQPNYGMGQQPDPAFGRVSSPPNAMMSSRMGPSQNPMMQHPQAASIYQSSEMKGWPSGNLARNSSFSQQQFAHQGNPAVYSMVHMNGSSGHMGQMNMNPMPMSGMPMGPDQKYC
Starred values were filed as active, the others as inactive; nt = no result given. Unless noted, no stated cut-off is given here; in the data, active means TR-FRET ratio above about 2000; inactive means the rest.

SMILES	PPARg SRC2 recr	TR-FRET SRC-2 ct	SRC1 TRFRET art	PPARg SRC3 recr	SRC3 TRFRET art	PPARg SRC1 recr	others
O=C1Nc2ccccc2/C1=C/c1cnc[nH]1	17.4	1808	nt	33.2*	nt	12.4
c1cncc(CNC2CCCC2)c1	0.1	1583	3393*	-1.4	1585	40.1*
Cc1ccccc1-n1c(O)c(C=Nc2ccc(N(C)C)cc2)c(=O)[nH]c1=O	22.7*	2050*	nt	25.7*	nt	15.2	PPARg SRC2 ag=6.8;PPARg SRC1 ag=10.1;PPARg SRC3 ag=5.3
COc1ccc(C(=O)C23CN4CN(CN(C4)C2)C3)cc1	3.3	1613	1575	-6.0	1554	-6.5
Cc1c2ccncc2c(C)c2c1[nH]c1ccccc12	7.6	1611	2068	6.3	1767	26.9*
c1ccc2c(c1)[nH]c1cnccc12	4.8	1759	1918	5.7	1611	8.4
Cc1c(N=Nc2c(O)n(C)c(=O)n(C)c2=O)c(=O)n(-c2ccccc2)n1C	3.4	1562	1932	3.4	1721	9.3
Cc1cccc(NP(=O)(Oc2ccccc2F)Oc2ccccc2F)c1C	-4.5	1715	2320*	2.4	1742	7.1
COc1ccc(C(=O)C(C)(C)NO)cc1	3.4	1650	nt	27.5*	nt	2.5
Cc1[nH]c2ccccc2c1C(=O)C(=O)N1CC2CC(C1)c1cccc(=O)n1C2 (stereo not drawn)	2.1	1729	2068	0.8	1615	11.1
Cc1cccc(N=Cc2c(O)n(-c3ccccc3C)c(=O)[nH]c2=O)c1	0.3	1341	nt	-10.2	nt	-1.6
CC1=CC(=C2C(=O)NC(=S)NC2=O)C=C(C(F)(F)F)N1CCc1ccccc1	-4.2	1465	1745	-1.0	1649	2.1
O=P(O)(Oc1ccccc1)OC(c1ccccc1)C(F)(F)C(F)(F)F (stereo not drawn)	-5.2	1523	1655	-0.1	1429	6.9
CCOc1ccc(N2C(=O)NC(=O)/C(=C/c3cnc(SC)nc3)C2=O)cc1	13.4	1698	1804	0.0	1644	7.7
Cn1c(=O)cc(SCC(=O)N2CCC3(CC2)OCCO3)c2ccccc21	38.7*	2418*	nt	60.3*	nt	43.8*	PPARg SRC2 ag=33.0*;PPARg SRC1 ag=20.2*;PPARg SRC3 ag=22.8
C=CCn1c(O)c(C=Nc2ccc(N(CC)CC)cc2)c(=O)[nH]c1=O	17.9	1780	nt	25.8*	nt	7.5	PPARg SRC2 ag=8.7;PPARg SRC1 ag=9.5;PPARg SRC3 ag=8.5
